Measured values from PubChem BioAssay.
Records with an inconclusive call do not appear. Active and inactive are the calls of the source.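 The calls were made as follows, unless noted: active = response below a set limit, under 55% cells CD8-positive and vesicle-bound, and CD8 cells' 90th-percentile brightness under 279; inactive = the rest.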

How the values were obtained:
[1] = rapamycin-like changes in RPL19A-GFP expression – cell-based, S. cerevisiae, multiplex flow cytometry, primary screen (AID 1862; in the data active = percent of DMSO control GFP below about 86%;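 also: lower values mimic rapamycin by blocking the RPL19A rise seen in DMSO cells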); details: S. cerevisiae RPL19A-GFP strain, flow cytometry fluorescence, 3 h; at 10 µM; stronger effect = lower value
[2] = TOR pathway GLN3 branch reporter MEP2-GFP changes – S. cerevisiae, multiplex flow cytometry, primary screen (AID 1867;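 active = GFP response, as percent of the DMSO control, above the screen-wide mean plus 3 SD, about 139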;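 also: median GFP channel fluorescence of barcode-gated MEP2-GFP cells measured by flow cytometry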); details: S. cerevisiae MEP2-GFP strain, 3 h, at 10 µM, stronger effect = higher value, 100% means same as DMSO wells
[3] = TOR pathway RTG branch CIT2 reporter changes – S. cerevisiae, GFP fusion, multiplex flow cytometry, primary screen (AID 1870;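 active = percent response above a set limit, the screen-wide mean plus 3 SD, cut at about 130% in these data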;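 also: barcoded CIT2-GFP strain pooled with four other GFP strains with rapamycin as positive control; median GFP fluorescence per well over plate mean of DMSO wells so 100% = DMSO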); details: S. cerevisiae CIT2-GFP expression, 3 h, at 10 µM, stronger effect = higher value
[4] = TOR pathway LAP4-GFP level changes – S. cerevisiae, multiplex flow cytometry, primary screen (AID 1873;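 active = GFP signal, as percent of the solvent control, above the screen mean plus 3 SD, about 149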); details: S. cerevisiae LAP4-GFP expression, 3 h, at 10 µM, stronger effect = higher value
[5] = yeast AGP1-GFP level changes, GLN3 branch – cell-based, multiplex flow cytometry, S. cerevisiae, primary screen (AID 1887;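 active = GFP signal above the screen-wide mean plus 3 SD, that is over about 124.5% of the solvent control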;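 also: AGP1-GFP fusion strain of S. cerevisiae within a five-strain barcoded multiplex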); details: 3 h, at 10 µM, stronger effect = higher value
[6] = reduced mouse 2C T cell binding to pMHC/ICAM-1 vesicles – MLPCN validation set, flow cytometry, LFA-1/ICAM-1 modulator project, pilot screen (AID 2523); details: 2C mouse CD8+ T cells, at 7 µM, stronger effect = lower value; double positive events: measured here: CD8+/vesicle+ event percentage;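 as to vesicle binding response: mean PE anti-B7-1 fluorescence of CD8+ cells relative to row control; 100% = QL9-loaded vesicles with DMSO vehicle in the same plate row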
[7] = molecular target: Integrin beta-1 (Homo sapiens) + Integrin alpha-4 (Homo sapiens) (UniProt P13612+P05556); assay: alpha4beta1 integrin LIBS antibody binding reduction – U937 cells, HUTS-21 mAb, flow cytometry, validation set, VLA-4 allosteric modulator project, pilot screen (AID 2674;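 active = inhibition above 50%, about 3 SD of the validation set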;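 also: antibody binding induced by the VLA-4 ligand LDV present at three times its Kd; 0% = LDV ligand with antibody and no compound and 100% = antibody without LDV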); details: HUTS-21 LIBS mAb binding, at 6.7 µM, stronger effect = higher value, binding induced by LDV ligand
[8] = calorie-restriction mimetic ROS inhibitors, yeast – validation compound set, pilot screen (AID 2706;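 active = superoxide response below 65% of plate, a cut near 3 SD across the whole screen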;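 also: yeast exposed to compound for one week at 30 degrees C before staining; 100% = mean of all compound wells on the same plate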); details: S. cerevisiae aging, superoxide DHE fluorescence; at 10 µM; stronger effect = lower value
[9] = molecular target: Beta-adrenergic receptor kinase 1 (Homo sapiens) (UniProt P25098); assay: GRK2 binders displacing RNA aptamer, biochemical, validation, human GRK2, bead flow cytometry (AID 488806;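 active = aptamer binding inhibition above 30%, about 3 SD of noise from non-fluorescent compounds; inactive = inhibition at or below 30%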); details: bead-bound GRK2, FAM-aptamer displacement, at 10 µM, stronger effect = higher value
[10] = molecular target: Beta-2 adrenergic receptor (Homo sapiens) (UniProt P07550); assay: agonist-induced loss of surface beta2AR – cell-based, FAP fluorogen, flow cytometry, validation set, pilot screen (AID 504459;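 active = percent response above 42, roughly 3 SD of non-fluorescent test compounds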;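 also: agonist-driven loss of surface beta2AR via internalization measured by FAP dye flow cytometry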); details: Am2.2-beta2AR cells, at 10 µM, stronger effect = higher value
[11] = molecular target: AP-2 complex subunit beta (Homo sapiens) (UniProt P63010); assay: beta-arrestin/AP2 interaction blockers – biochemical, validation set, GST-AP2 beads, flow cytometry, pilot screen (AID 504541;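 active = inhibition above 54%, about 3 SD of non-fluorescent compounds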;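 also: AP2 carries R879A mutation and is captured from E. coli lysate; bead-bound FITC arrestin peptide fluorescence measuring arrestin peptide binding to AP2; 0% = DMSO wells and 100% = excess unlabeled arrestin peptide control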); details: FITC arrestin peptide, at 10 µM, stronger effect = higher value, AP2 beta2 appendage fragment, R879A mutant
[12] = cytosolic pH regulators acting via V-ATPase – S. cerevisiae, pHLuorin, HTS validation (AID 504600; in the data active = response above about 15%;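 also: plate controls were DMSO for no effect and reference compound for full effect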); details: V-ATPase proton transport, at 10 µM, stronger effect = higher value
[13] = test system: anti-desmoglein-3 scFv antibody binding to human DSG3; assay: blockers of pathogenic pemphigus antibody–desmoglein-3 binding – biochemical, validation compound set, bead-based, flow cytometry, pilot screen (AID 588368;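 active = binding below the plate cutoff, the plate median minus 3 SD, with a reading above zero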;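 also: signal is the median channel fluorescence of bead-bound GFP antibody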); details: Protein G beads, DSG3-Fc, scFv-GFP binding, at 10 µM, stronger effect = lower value
[14] = Nile Red efflux blockade in pump-expressing yeast – validation compound set, multiplex, phenotypic, pilot screen (AID 588506;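 active = efflux inhibition above 0.42, the validation set average plus 4 SD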;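 also: Nile Red retained in cells so higher fluorescence means more efflux inhibition; 0 = negative control wells and 1 = enniatin B 25 µM full block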); details: S. cerevisiae pump-expressing triplex, Nile Red efflux flow cytometry; at 10 µM; stronger effect = higher value; the pumps come from Candida albicans
[15] = molecular target: ATP-binding cassette sub-family B member 6 (Homo sapiens) (UniProt Q9NP58); assay: blockers of ABCB6-driven porphyrin uptake – K562-ABCB6 cells, flow cytometry, validation set, pilot screen (AID 588550;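 active = inhibition above the screen-wide mean plus 3 SD, about 51%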;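 also: 0% = DMSO wells and 100% = benzethonium chloride 70 µM positive control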); details: K562-ABCB6 porphyrin accumulation, 1 h, at 10 µM, stronger effect = higher value
[16] = AML differentiation inducers, ER-HoxA9 marrow cells – cell-based, GFP/MAC1 double positive, flow cytometry, validation set, primary screen (AID 588685;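 active = differentiation response of at least 50%, scaled between solvent and reference control, from cells with both markers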;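 also: compound exposure lasts four days before antibody staining and flow analysis; 0% = DMSO wells and 100% = 5 µM fulvestrant positive control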); details: stronger effect = higher value, normalized: vehicle 0, fulvestrant 100

Chain of Beta-2 adrenergic receptor (Homo sapiens) (P07550 whole entry, looked up): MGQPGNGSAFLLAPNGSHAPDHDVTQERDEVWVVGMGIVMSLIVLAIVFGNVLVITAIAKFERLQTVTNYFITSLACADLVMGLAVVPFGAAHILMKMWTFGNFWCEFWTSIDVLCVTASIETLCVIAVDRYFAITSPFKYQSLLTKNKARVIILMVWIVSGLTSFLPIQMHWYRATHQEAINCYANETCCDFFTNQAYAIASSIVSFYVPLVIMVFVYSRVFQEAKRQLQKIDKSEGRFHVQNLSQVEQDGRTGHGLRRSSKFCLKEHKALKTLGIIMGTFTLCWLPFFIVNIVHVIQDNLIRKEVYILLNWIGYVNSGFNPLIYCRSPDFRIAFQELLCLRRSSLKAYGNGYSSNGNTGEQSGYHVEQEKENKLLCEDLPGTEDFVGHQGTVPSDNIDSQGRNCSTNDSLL
Chain of ATP-binding cassette sub-family B member 6 (Homo sapiens) (Q9NP58 whole entry, looked up): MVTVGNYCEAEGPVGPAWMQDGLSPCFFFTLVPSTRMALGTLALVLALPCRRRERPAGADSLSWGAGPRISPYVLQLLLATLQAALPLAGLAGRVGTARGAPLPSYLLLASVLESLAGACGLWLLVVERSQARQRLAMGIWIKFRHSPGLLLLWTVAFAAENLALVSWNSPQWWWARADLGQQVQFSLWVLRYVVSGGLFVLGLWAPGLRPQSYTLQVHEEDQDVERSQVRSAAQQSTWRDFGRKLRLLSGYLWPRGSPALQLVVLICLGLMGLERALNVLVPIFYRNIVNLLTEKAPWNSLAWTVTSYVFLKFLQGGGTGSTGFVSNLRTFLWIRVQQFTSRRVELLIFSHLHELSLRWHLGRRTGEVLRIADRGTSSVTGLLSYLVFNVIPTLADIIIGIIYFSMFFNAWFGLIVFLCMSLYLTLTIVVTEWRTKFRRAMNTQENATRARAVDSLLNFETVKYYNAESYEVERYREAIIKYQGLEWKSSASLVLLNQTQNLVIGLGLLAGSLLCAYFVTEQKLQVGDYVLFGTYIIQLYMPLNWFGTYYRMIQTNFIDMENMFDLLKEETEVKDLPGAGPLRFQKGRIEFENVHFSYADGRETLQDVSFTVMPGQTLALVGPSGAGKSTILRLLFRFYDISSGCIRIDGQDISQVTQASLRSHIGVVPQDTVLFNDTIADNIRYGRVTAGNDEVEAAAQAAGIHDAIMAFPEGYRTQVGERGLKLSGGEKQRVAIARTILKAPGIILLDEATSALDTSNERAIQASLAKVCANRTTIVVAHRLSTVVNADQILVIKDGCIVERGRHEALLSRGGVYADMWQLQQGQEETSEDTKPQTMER
Chain of AP-2 complex subunit beta (Homo sapiens) (P63010 whole entry, looked up, the tested form may be a part, one chain of several): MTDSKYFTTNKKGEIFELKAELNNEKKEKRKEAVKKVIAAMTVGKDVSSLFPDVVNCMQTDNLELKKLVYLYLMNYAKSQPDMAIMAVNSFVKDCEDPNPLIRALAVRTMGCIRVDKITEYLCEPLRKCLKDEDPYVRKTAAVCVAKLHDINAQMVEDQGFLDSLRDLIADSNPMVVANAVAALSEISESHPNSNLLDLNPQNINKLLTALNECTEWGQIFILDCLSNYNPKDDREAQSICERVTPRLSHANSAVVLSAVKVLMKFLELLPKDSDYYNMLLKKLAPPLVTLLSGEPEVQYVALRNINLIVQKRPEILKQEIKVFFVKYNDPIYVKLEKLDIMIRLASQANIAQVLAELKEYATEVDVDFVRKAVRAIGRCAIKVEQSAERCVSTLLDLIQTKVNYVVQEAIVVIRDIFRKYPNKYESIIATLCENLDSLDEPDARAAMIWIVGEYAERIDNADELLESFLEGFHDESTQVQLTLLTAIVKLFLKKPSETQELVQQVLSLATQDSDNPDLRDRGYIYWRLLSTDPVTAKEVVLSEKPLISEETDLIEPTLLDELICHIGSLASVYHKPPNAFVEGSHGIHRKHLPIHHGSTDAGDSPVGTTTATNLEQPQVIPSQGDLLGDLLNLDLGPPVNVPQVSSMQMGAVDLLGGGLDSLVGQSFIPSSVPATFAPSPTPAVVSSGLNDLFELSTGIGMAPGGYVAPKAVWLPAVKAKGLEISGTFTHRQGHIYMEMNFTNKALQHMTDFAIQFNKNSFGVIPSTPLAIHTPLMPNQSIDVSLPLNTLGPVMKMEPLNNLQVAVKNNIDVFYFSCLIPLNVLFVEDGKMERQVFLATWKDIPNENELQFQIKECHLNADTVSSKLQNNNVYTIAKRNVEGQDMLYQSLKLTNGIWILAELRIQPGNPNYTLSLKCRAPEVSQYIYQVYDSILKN
Chain of Integrin beta-1 (Homo sapiens) + Integrin alpha-4 (Homo sapiens) (P05556 whole entry, looked up): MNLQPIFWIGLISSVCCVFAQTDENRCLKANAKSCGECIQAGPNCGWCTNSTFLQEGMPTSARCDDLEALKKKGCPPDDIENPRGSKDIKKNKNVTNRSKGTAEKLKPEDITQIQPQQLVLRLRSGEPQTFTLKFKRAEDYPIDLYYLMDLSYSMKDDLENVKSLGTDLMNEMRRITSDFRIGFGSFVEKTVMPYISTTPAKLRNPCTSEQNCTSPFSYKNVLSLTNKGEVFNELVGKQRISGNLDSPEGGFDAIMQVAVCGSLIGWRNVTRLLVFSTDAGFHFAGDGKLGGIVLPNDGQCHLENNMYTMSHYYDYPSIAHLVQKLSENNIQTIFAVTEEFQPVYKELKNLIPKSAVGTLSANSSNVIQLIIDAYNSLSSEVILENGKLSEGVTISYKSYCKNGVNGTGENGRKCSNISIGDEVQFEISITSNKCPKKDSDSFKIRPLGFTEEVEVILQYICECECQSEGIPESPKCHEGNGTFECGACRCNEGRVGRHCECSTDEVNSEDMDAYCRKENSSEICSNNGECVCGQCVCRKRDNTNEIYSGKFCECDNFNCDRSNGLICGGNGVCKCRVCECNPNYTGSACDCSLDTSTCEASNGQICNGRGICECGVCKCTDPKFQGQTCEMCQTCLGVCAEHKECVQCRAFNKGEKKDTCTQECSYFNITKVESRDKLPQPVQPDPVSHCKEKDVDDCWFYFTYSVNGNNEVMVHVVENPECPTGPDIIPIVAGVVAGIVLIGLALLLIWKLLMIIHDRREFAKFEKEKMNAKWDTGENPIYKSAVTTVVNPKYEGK
Chain of Integrin beta-1 (Homo sapiens) + Integrin alpha-4 (Homo sapiens) (P13612 whole entry, looked up): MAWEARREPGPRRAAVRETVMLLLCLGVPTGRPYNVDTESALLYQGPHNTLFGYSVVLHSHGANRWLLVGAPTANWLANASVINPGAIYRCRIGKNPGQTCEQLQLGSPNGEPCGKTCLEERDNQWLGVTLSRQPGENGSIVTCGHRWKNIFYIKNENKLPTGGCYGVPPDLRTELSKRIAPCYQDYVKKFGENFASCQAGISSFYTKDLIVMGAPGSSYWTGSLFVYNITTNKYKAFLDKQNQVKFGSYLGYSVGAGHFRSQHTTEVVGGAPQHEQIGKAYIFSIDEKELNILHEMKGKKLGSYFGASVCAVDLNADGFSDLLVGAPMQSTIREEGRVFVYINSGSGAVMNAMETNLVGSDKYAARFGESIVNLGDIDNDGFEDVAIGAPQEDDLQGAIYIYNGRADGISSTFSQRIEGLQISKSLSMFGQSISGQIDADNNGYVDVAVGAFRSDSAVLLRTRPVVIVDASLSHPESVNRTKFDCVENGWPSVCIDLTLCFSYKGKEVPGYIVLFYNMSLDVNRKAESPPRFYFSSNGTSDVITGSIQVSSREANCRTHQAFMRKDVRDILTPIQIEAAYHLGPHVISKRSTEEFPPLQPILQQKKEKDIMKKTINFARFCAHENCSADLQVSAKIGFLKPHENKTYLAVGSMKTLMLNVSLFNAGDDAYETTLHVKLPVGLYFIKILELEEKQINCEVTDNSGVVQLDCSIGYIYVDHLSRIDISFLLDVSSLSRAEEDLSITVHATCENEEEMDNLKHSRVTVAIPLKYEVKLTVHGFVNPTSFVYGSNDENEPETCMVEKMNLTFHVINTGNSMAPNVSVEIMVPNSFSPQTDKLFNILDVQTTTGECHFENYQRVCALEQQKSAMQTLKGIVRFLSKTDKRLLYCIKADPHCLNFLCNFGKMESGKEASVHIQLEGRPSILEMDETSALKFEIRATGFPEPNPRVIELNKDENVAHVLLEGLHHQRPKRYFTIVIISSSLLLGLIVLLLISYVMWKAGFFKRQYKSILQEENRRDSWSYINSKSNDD
Chain of Beta-adrenergic receptor kinase 1 (Homo sapiens) (P25098 whole entry, looked up): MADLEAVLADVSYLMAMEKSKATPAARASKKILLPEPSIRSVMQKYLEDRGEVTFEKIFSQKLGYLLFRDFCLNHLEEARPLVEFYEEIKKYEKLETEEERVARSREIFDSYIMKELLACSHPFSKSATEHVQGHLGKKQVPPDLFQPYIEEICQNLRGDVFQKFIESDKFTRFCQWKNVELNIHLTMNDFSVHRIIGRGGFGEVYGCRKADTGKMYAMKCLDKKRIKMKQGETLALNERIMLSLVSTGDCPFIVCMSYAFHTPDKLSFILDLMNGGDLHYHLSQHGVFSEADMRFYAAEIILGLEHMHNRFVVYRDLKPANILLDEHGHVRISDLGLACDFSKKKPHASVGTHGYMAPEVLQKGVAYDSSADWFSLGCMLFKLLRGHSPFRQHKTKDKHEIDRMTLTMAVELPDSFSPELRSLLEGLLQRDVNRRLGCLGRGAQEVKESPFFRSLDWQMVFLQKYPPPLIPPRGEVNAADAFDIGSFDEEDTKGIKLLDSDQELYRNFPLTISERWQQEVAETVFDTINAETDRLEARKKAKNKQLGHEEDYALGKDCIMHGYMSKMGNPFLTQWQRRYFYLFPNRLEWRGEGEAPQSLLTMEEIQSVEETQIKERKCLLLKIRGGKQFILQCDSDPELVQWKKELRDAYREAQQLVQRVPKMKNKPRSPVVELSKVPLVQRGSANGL

O=C1C(=O)N2C(=C1C(=O)N1CCCCCC1)c1ccccc1CC21CCCC1
inactive: percent of DMSO control GFP [1] 92.2% | GFP response vs DMSO [2] 109% | percent response of DMSO control [3] 86.3% | GFP response vs DMSO [4] 120% | GFP response, % of DMSO [5] 99.8% | vesicle binding response [6] 201% | inhibition [7] 9.13% | superoxide response (% of plate) [8] 115% | aptamer binding inhibition [9] 3% | response [10] -8.46% | inhibition [11] 31.8% | response [12] -1.64% | binding (% of control) [13] 105% | efflux inhibition (fraction of control) [14] -0.13 | inhibition [15] 3% | differentiation response [16] 5.6%
59.4%: double positive events [6]

COc1ccc(CNCCC(c2ccc(F)cc2)c2ccc(OC(C)C)cc2)cc1OC (stereo not given)
inactive: percent of DMSO control GFP [1] 97.9% | GFP response vs DMSO [2] 105% | percent response of DMSO control [3] 105% | GFP response vs DMSO [4] 119% | GFP response, % of DMSO [5] 110% | vesicle binding response [6] 227% | superoxide response (% of plate) [8] 91.3% | aptamer binding inhibition [9] -14% | response [10] 24.3% | inhibition [11] 38.1% | response [12] 0.54% | binding (% of control) [13] 113% | efflux inhibition (fraction of control) [14] -0.04 | inhibition [15] -1% | differentiation response [16] 2.89%
66.1%: double positive events [6]
active: inhibition [7] 64.5%

CN(C)CCC=C1c2ccccc2CCc2ccccc21
inactive: percent of DMSO control GFP [1] 93.9% | GFP response vs DMSO [2] 105% | percent response of DMSO control [3] 93.9% | GFP response vs DMSO [4] 113% | GFP response, % of DMSO [5] 95.4% | vesicle binding response [6] 227% | inhibition [7] 6.4% | superoxide response (% of plate) [8] 101% | aptamer binding inhibition [9] 2% | response [10] -0.14% | inhibition [11] -8.77% | response [12] 6.98% | binding (% of control) [13] 101% | efflux inhibition (fraction of control) [14] -0.17 | inhibition [15] 6% | differentiation response [16] -24.8%
60.1%: double positive events [6]

CC(=O)N1c2ccccc2C(C)=CC1(C)C
64.4%: double positive events [6]
inactive: percent of DMSO control GFP [1] 101% | GFP response vs DMSO [2] 107% | percent response of DMSO control [3] 98.3% | GFP response vs DMSO [4] 104% | GFP response, % of DMSO [5] 125% | vesicle binding response [6] 199% | inhibition [7] -17.3% | superoxide response (% of plate) [8] 112% | aptamer binding inhibition [9] 2% | response [10] -23.5% | inhibition [11] -16.5% | response [12] -0.45% | binding (% of control) [13] 109% | efflux inhibition (fraction of control) [14] -0.04 | inhibition [15] 2% | differentiation response [16] -1.05%

CCOc1ccc(CC2CCC(=O)NC2=O)cc1 (stereo not given)
64%: double positive events [6]
inactive: percent of DMSO control GFP [1] 103% | GFP response vs DMSO [2] 102% | percent response of DMSO control [3] 104% | GFP response vs DMSO [4] 110% | GFP response, % of DMSO [5] 115% | vesicle binding response [6] 156% | inhibition [7] -3.67% | superoxide response (% of plate) [8] 105% | aptamer binding inhibition [9] 6% | response [10] -15.9% | inhibition [11] 12.5% | response [12] -1.14% | binding (% of control) [13] 95.7% | efflux inhibition (fraction of control) [14] 0 | inhibition [15] 9% | differentiation response [16] 20.6%

COc1ccccc1NC(=O)Cn1c(C)cc(=O)c2cccc(OC)c21
active: efflux inhibition (fraction of control) [14] 0.58
inactive: percent of DMSO control GFP [1] 102% | GFP response vs DMSO [2] 108% | percent response of DMSO control [3] 100% | GFP response vs DMSO [4] 90.2% | GFP response, % of DMSO [5] 99.9% | vesicle binding response [6] 79.1% | inhibition [7] -11.8% | superoxide response (% of plate) [8] 105% | aptamer binding inhibition [9] 4% | response [10] 11.6% | inhibition [11] -11.8% | response [12] 0.11% | binding (% of control) [13] 103% | inhibition [15] 6% | differentiation response [16] -5.68%
60.7%: double positive events [6]

CCC(C)NCCOc1ccc(C(C)(C)c2ccccc2)cc1 (stereo not given)
61.9%: double positive events [6]
inactive: percent of DMSO control GFP [1] 107% | GFP response vs DMSO [2] 99.3% | percent response of DMSO control [3] 104% | GFP response vs DMSO [4] 94% | GFP response, % of DMSO [5] 103% | vesicle binding response [6] 181% | inhibition [7] -5.64% | superoxide response (% of plate) [8] 97.5% | aptamer binding inhibition [9] -5% | response [10] 17.1% | inhibition [11] -12.2% | response [12] -2.14% | binding (% of control) [13] 106% | efflux inhibition (fraction of control) [14] -0.01 | inhibition [15] -5% | differentiation response [16] 9.04%

Cc1cc(=O)[nH]c(=S)[nH]1
inactive: percent of DMSO control GFP [1] 97% | GFP response vs DMSO [2] 109% | percent response of DMSO control [3] 106% | GFP response vs DMSO [4] 79.2% | GFP response, % of DMSO [5] 96.6% | vesicle binding response [6] 223% | inhibition [7] 12.3% | superoxide response (% of plate) [8] 113% | aptamer binding inhibition [9] -9% | response [10] -11.1% | inhibition [11] -0.05% | response [12] 0.42% | binding (% of control) [13] 104% | efflux inhibition (fraction of control) [14] 0.12 | inhibition [15] 12% | differentiation response [16] 0.82%
64.4%: double positive events [6]

Cc1cc(C)nc(NS(=O)(=O)c2ccc(N)cc2)n1
inactive: percent of DMSO control GFP [1] 108% | GFP response vs DMSO [2] 98.3% | percent response of DMSO control [3] 116% | GFP response vs DMSO [4] 90.1% | GFP response, % of DMSO [5] 104% | vesicle binding response [6] 216% | inhibition [7] -5.64% | superoxide response (% of plate) [8] 95.6% | aptamer binding inhibition [9] 1% | response [10] -4.61% | inhibition [11] -9.4% | response [12] -1.72% | binding (% of control) [13] 90.1% | efflux inhibition (fraction of control) [14] 0.11 | inhibition [15] -1% | differentiation response [16] 6.11%
65.7%: double positive events [6]

Cc1oc2c(O)c(O)ccc2c(=O)c1-c1ccccc1
59.4%: double positive events [6]
inactive: percent of DMSO control GFP [1] 87.8% | GFP response vs DMSO [2] 107% | percent response of DMSO control [3] 106% | GFP response vs DMSO [4] 74.3% | GFP response, % of DMSO [5] 90.8% | vesicle binding response [6] 119% | inhibition [7] -1.3% | superoxide response (% of plate) [8] 110% | aptamer binding inhibition [9] 3% | response [10] -8.83% | inhibition [11] -5.67% | response [12] -1.26% | binding (% of control) [13] 107% | inhibition [15] 9% | differentiation response [16] -2.46%
active: efflux inhibition (fraction of control) [14] 0.45
